Unmarked numbers belong to inactive results. Calls follow the shape of the full dose curve. Results filed as inconclusive are left out.
biological target: Acetylcholinesterase (Homo sapiens) (UniProt P22303); experiment: Acetylcholinesterase (AChE) small molecule antagonists: enzyme-based qHTS assay (AID 1347397); settings: Potency: AChE enzyme activity inhibition; outcome: AChE enzyme activity inhibition; series mostly up to 115 µM; activity change, negative = inhibition: at the top concentration; also: nearly all actives have a fitted effect of over 55% in size
Sequence (P22303 whole entry, looked up): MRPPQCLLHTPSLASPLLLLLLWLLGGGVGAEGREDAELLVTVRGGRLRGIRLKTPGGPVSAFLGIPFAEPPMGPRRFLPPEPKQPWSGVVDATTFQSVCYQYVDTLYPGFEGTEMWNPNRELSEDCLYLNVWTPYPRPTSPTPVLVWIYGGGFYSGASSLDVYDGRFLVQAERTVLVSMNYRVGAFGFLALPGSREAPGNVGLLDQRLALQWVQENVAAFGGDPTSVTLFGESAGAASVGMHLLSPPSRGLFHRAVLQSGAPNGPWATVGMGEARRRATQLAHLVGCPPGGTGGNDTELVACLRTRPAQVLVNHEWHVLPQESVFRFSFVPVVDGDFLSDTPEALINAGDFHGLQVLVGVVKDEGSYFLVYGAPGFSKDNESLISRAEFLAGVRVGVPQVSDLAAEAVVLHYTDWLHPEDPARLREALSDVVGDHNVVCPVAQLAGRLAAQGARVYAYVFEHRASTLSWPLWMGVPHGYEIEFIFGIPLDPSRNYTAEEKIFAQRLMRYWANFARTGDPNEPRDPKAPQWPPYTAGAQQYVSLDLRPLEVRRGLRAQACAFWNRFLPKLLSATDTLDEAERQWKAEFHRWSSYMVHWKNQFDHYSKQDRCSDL
Summary of the method: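 Colorimetric DTNB readout of acetylthiocholine hydrolysis, 10 min at room temperature, after 30 min room-temperature exposure of 50 mU/mL recombinant human enzyme to compound; DMSO vehicle control.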
% is scaled to controls: 0 for no effect and ±100 for the full control effect.

| SMILES | activity change, negative = inhibition |
| --- | --- |
| CC1(C)CC(N)CC(C)(C)N1 | 1.97% |
| CC(C)(C)C(=O)O | -2.32% |
| Cc1cc(O)c2c(O)c3c(O)cccc3cc2c1 | 0% [at 53 µM] |
| O=c1c2ccccc2nnn1CCl | 0.526% |
| O=C1CCCC(=O)C1 | 0.562% |
| O=C(NN1CCCC1)NS(=O)(=O)c1ccc(Cl)cc1 | 0.742% [at 53 µM] |
| CC/C=C\CCCCO | 0.138% |
| OCCCS | 1.23% |
| CC1=CC(=O)[C@H]2C[C@@H]1C2(C)C | 0.839% |
| NC(=O)c1ccccc1 | 0.815% |
| Cc1cc(C)c(NC(=O)CN(CC(=O)O)CC(=O)O)c(C)c1Br | 0.142% [at 53 µM] |
| COc1cc(Cl)ccc1Oc1ccc(Cl)cc1Cl | 0.665% |
| CC(C)(C)c1ccc(OC(=O)c2ccccc2O)cc1 | -2.47% |
| COc1ccc(S(=O)(=O)N2c3ccc(Cl)cc3[C@@](O)(c3ccccc3Cl)[C@H]2C(=O)N2CCC[C@@H]2C(N)=O)cc1OC | 0.622% [at 53 µM] |
| CCCCC(CC)COCCO (stereo not drawn) | 0% |
| CC(=O)CCC1=C(C)CCCC1(C)C | -3.44% |
| CC1(c2ccccc2)OC(C(=O)O)=CC1=O (stereo not drawn) | -0.277% [at 53 µM] |
| COc1cccc(O)c1O | 0.885% |
| N#Cc1c(F)cccc1F | 2.41% |
| CC(C)(O)c1ccccc1CC[C@@H](SCC1(CC(=O)O)CC1)c1cccc(/C=C/c2ccc3ccc(Cl)cc3n2)c1 | -0.564% [at 53 µM] |

| SMILES | activity change, negative = inhibition |
| --- | --- |
| CC(C)(C)C1CCCCC1=O (stereo not drawn) | 0% |
| O=C1OC(=O)C2C3C=CC(C3)C12 (stereo not drawn) | 0.527% |
| CCCCCCCCCCc1ccccc1 | 0% |
| O=C(O)Cc1ccc(OCCNC[C@H](O)c2ccccc2)cc1 | 2.29% [at 53 µM] |
| C=CCOc1nc(OCC=C)nc(OCC=C)n1 | 0.256% |
| CCC(=O)OC/C=C(\C)CCC=C(C)C | 0.29% |
| C[C@@H]1CN(c2c(F)c(F)c3c(=O)c(C(=O)O)cn(C4CC4)c3c2F)C[C@H](C)N1 | -0.831% [at 23.6 µM] |
| CCOc1ccc(NC(=O)OC(C)C)cc1OCC | 2.51% |
| O=C(O)c1cccc(Cl)n1 | 4.29% |
| Cc1cc(OI)c(C(C)C)cc1-c1cc(C(C)C)c(OI)cc1C | -8.63% [at 53 µM] |
| COc1cc(-c2nc(NC(=O)c3cc4cc(C)cc(C)c4n3CC(=O)O)sc2CCC2CCCCC2)c(OC)cc1Cl | 1.27% |
| CCNc1nc(NC(C)CC)nc(OC)n1 (stereo not drawn) | 0.522% |
| CCCCOC(=O)CC | 0.487% |
| CCCCOc1ccc(CC(=O)NO)cc1 | 3.06% [at 53 µM] |
| NC(=O)C1CO1 (stereo not drawn) | -0.66% |
| CC(C)(C)C1CCC(CC2=C(O)c3ccccc3C(=O)C2=O)CC1 (stereo not drawn) | 0.139% [at 53 µM] |
| ON=C1CCCC1 | -0.818% |
| CO[Si](CCCNCCC[Si](OC)(OC)OC)(OC)OC | 0.681% |
| CCOC(=O)C1=NN(c2ccc(Cl)cc2Cl)C(C)(C(=O)OCC)C1 (stereo not drawn) | -1.36% |

biological target: Acetylcholinesterase (Homo sapiens) (UniProt P22303); experiment: Acetylcholinesterase (AChE) small molecule antagonists: fluorescence cell-based qHTS assay (AID 1347398); settings: SH-SY5Y cells; Potency: AChE activity; outcome: AChE activity; series mostly up to 115 µM; activity change, negative = inhibition: at the top concentration; also: nearly all actives have a fitted effect of over 50% in size
Summary of the method: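 Cellular AChE activity read as thiocholine from acetylthiocholine hydrolysis, detected by Thiolite Green fluorescence at 490/520 nm after 40 min at room temperature. Compounds were pre-incubated 30 min at 37 C on adherent SH-SY5Y cells.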

| SMILES | activity change, negative = inhibition |
| --- | --- |
| CC1(C)CC(N)CC(C)(C)N1 | 0.516% |
| CC(C)(C)C(=O)O | -1.09% |
| Cc1cc(O)c2c(O)c3c(O)cccc3cc2c1 | -1.3% [at 53.7 µM] |
| O=c1c2ccccc2nnn1CCl | -7.26% |
| O=C1CCCC(=O)C1 | -1.55% |
| O=C(NN1CCCC1)NS(=O)(=O)c1ccc(Cl)cc1 | 1.69% [at 53.7 µM] |
| CC/C=C\CCCCO | 2.56% |
| OCCCS | 0.931% |
| CC1=CC(=O)[C@H]2C[C@@H]1C2(C)C | 0.0757% |
| NC(=O)c1ccccc1 | 0.0298% |
| Cc1cc(C)c(NC(=O)CN(CC(=O)O)CC(=O)O)c(C)c1Br | 11.6% [at 53.7 µM] |
| COc1cc(Cl)ccc1Oc1ccc(Cl)cc1Cl | -14.9% |
| CC(C)(C)c1ccc(OC(=O)c2ccccc2O)cc1 | 0.67% |
| COc1ccc(S(=O)(=O)N2c3ccc(Cl)cc3[C@@](O)(c3ccccc3Cl)[C@H]2C(=O)N2CCC[C@@H]2C(N)=O)cc1OC | 2.37% [at 53.7 µM] |
| CCCCC(CC)COCCO (stereo not drawn) | 0.706% |
| CC(=O)CCC1=C(C)CCCC1(C)C | 1.06% |
| CC1(c2ccccc2)OC(C(=O)O)=CC1=O (stereo not drawn) | 2.15% [at 53.7 µM] |
| COc1cccc(O)c1O | -11.6% |
| N#Cc1c(F)cccc1F | 0.538% |
| CC(C)(O)c1ccccc1CC[C@@H](SCC1(CC(=O)O)CC1)c1cccc(/C=C/c2ccc3ccc(Cl)cc3n2)c1 | 15.7% [at 53.7 µM] |

| SMILES | activity change, negative = inhibition |
| --- | --- |
| CC(C)(C)C1CCCCC1=O (stereo not drawn) | 2.9% |
| O=C1OC(=O)C2C3C=CC(C3)C12 (stereo not drawn) | 6.46% |
| CCCCCCCCCCc1ccccc1 | 0.277% |
| O=C(O)Cc1ccc(OCCNC[C@H](O)c2ccccc2)cc1 | 11% [at 53.7 µM] |
| C=CCOc1nc(OCC=C)nc(OCC=C)n1 | -6.89% |
| CCC(=O)OC/C=C(\C)CCC=C(C)C | 3.45% |
| C[C@@H]1CN(c2c(F)c(F)c3c(=O)c(C(=O)O)cn(C4CC4)c3c2F)C[C@H](C)N1 | 0.907% [at 23.8 µM] |
| CCOc1ccc(NC(=O)OC(C)C)cc1OCC | 1.74% |
| O=C(O)c1cccc(Cl)n1 | -0.109% |
| Cc1cc(OI)c(C(C)C)cc1-c1cc(C(C)C)c(OI)cc1C | -2.01% [at 53.7 µM] |
| COc1cc(-c2nc(NC(=O)c3cc4cc(C)cc(C)c4n3CC(=O)O)sc2CCC2CCCCC2)c(OC)cc1Cl | -1.27% |
| CCNc1nc(NC(C)CC)nc(OC)n1 (stereo not drawn) | -1.16% |
| CCCCOC(=O)CC | -2.86% |
| CCCCOc1ccc(CC(=O)NO)cc1 | 109% [at 53.7 µM] |
| NC(=O)C1CO1 (stereo not drawn) | 0.866% |
| CC(C)(C)C1CCC(CC2=C(O)c3ccccc3C(=O)C2=O)CC1 (stereo not drawn) | -4.3% [at 53.7 µM] |
| ON=C1CCCC1 | 1.26% |
| CO[Si](CCCNCCC[Si](OC)(OC)OC)(OC)OC | 0.651% |
| CCOC(=O)C1=NN(c2ccc(Cl)cc2Cl)C(C)(C(=O)OCC)C1 (stereo not drawn) | -9.91% |

— PubChem BioAssay (Tox21)
